Compounds without any hit were thinned out: in the full panel of roughly 83,000, 20% have a hit.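 How to read the values: 0–100, growth inhibition (40 = 60% inhibited); 0, no net growth; -100 to 0, cell death (-40 = 40% of starting cells died; -100 = all dead).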 The source made the active and inactive calls. How the source made its calls: active means growth percent below 10; inactive means the rest.
Assays:
Experiment in all cases: NCI-60 one-dose screen, 48 h (100 = growth as untreated, 0 = no growth, -100 = all killed)
Settings in all cases: 10 µM unless noted
NCI-H23 lung = test system: NCI-H23 lung
NCI-H226 lung = test system: NCI-H226 lung
NCI-H322M lung = test system: NCI-H322M lung
HOP-62 NSCLC = test system: HOP-62 NSCLC
NCI-H460 lung = test system: NCI-H460 lung
HOP-92 NSCLC = test system: HOP-92 NSCLC
NCI-H522 lung = test system: NCI-H522 lung
A549/ATCC NSCLC = test system: A549/ATCC NSCLC
786-0 renal = test system: 786-0 renal
COLO 205 colon = test system: COLO 205 colon
DU-145 prostate = test system: DU-145 prostate
K-562 leukemia = test system: K-562 leukemia
MALME-3M melanoma = test system: MALME-3M melanoma
MDA-MB-231 breast = test system: MDA-MB-231 breast
RXF 393 renal = test system: RXF 393 renal
SF-268 CNS = test system: SF-268 CNS
SF-295 CNS = test system: SF-295 CNS
SF-539 CNS = test system: SF-539 CNS
UACC-257 melanoma = test system: UACC-257 melanoma
M14 melanoma = test system: M14 melanoma

Measured: growth

CC(C)NC[C@@H](C(=O)N1CCN(c2ncnc3c2[C@H](C)C[C@H]3O)CC1)c1ccc(Cl)cc1
inactive: NCI-H23 lung 58.7% | NCI-H226 lung 56.2% | NCI-H322M lung 55.6% | HOP-62 NSCLC 54% | NCI-H460 lung 29.3% | NCI-H522 lung 53% | A549/ATCC NSCLC 38% | COLO 205 colon 20.2% | DU-145 prostate 67.8% | K-562 leukemia 64.7% | MALME-3M melanoma 60.1% | MDA-MB-231 breast 87.6% | SF-268 CNS 57.7% | SF-295 CNS 19.9% | UACC-257 melanoma 42.8% | M14 melanoma 69.9%
active: HOP-92 NSCLC 2.39% | 786-0 renal 4.37% | RXF 393 renal -24.8% | SF-539 CNS 2.83%

Cc1ncc(-c2ccnc(Nc3ccc(S(C)(=O)=O)cc3)n2)n1C(C)C
active: NCI-H23 lung -33.8% | NCI-H226 lung 6.32% | NCI-H322M lung -10.8% | HOP-62 NSCLC -14% | NCI-H460 lung -17.2% | HOP-92 NSCLC -4.8% | NCI-H522 lung -24.9% | A549/ATCC NSCLC 1.7% | 786-0 renal 4.84% | COLO 205 colon -27.4% | DU-145 prostate 4.62% | K-562 leukemia 3.66% | MALME-3M melanoma -47.7% | MDA-MB-231 breast -8.39% | RXF 393 renal -50.9% | SF-268 CNS 3.67% | SF-295 CNS -0.591% | SF-539 CNS -65.4% | UACC-257 melanoma -28.3% | M14 melanoma -74.5%

CC(C)(C)c1nc(-c2cccc(NS(=O)(=O)c3c(F)cccc3F)c2F)c(-c2ccnc(N)n2)s1
inactive: NCI-H23 lung 63.6% | NCI-H226 lung 84.5% | NCI-H322M lung 90.3% | HOP-62 NSCLC 77.1% | NCI-H460 lung 74.4% | HOP-92 NSCLC 92.9% | NCI-H522 lung 57.5% | A549/ATCC NSCLC 53.6% | 786-0 renal 91.9% | DU-145 prostate 105% | K-562 leukemia 50.8% | MALME-3M melanoma 21.8% | MDA-MB-231 breast 47.1% | RXF 393 renal 90% | SF-268 CNS 105% | SF-295 CNS 112% | SF-539 CNS 114% | UACC-257 melanoma 25.2% | M14 melanoma 32%
active: COLO 205 colon -5.08%

O=C(O)C1(Cc2cccc(Nc3nccs3)n2)CCC(Oc2cccc(Cl)c2F)CC1 (stereo not given)
inactive: NCI-H23 lung 66% | NCI-H226 lung 82.8% | NCI-H322M lung 76.4% | HOP-62 NSCLC 49.8% | NCI-H460 lung 15.2% | HOP-92 NSCLC 102% | A549/ATCC NSCLC 41.9% | 786-0 renal 75% | COLO 205 colon 59.5% | DU-145 prostate 70.2% | K-562 leukemia 33.9% | MALME-3M melanoma 77.5% | MDA-MB-231 breast 77.5% | RXF 393 renal 82.1% | SF-268 CNS 61.6% | SF-295 CNS 71.5% | SF-539 CNS 89.2% | UACC-257 melanoma 49.6% | M14 melanoma 58%
active: NCI-H522 lung -3.77%

Cc1cc(C)n(CC(=O)Nc2ccc(-c3nc4ccccc4s3)cc2)n1
inactive: NCI-H23 lung 93.8% | NCI-H226 lung 100% | NCI-H322M lung 99.9% | HOP-62 NSCLC 105% | NCI-H460 lung 102% | HOP-92 NSCLC 97.7% | NCI-H522 lung 103% | A549/ATCC NSCLC 94.7% | 786-0 renal 106% | COLO 205 colon 112% | DU-145 prostate 103% | K-562 leukemia 100% | MALME-3M melanoma 108% | MDA-MB-231 breast 108% | RXF 393 renal 129% | SF-268 CNS 100% | SF-295 CNS 103% | SF-539 CNS 98.6% | UACC-257 melanoma 107% | M14 melanoma 111%

CC/C(=C(/c1ccc(Cl)cc1)c1ccc(OCCN2CCCCC2)cc1)c1ccc(Cl)cc1
inactive: NCI-H23 lung 61.9% | NCI-H226 lung 84.5% | NCI-H322M lung 93.1% | HOP-62 NSCLC 86.8% | NCI-H460 lung 79.7% | HOP-92 NSCLC 85.2% | NCI-H522 lung 65.3% | A549/ATCC NSCLC 73% | 786-0 renal 76.7% | COLO 205 colon 70.4% | DU-145 prostate 89.8% | K-562 leukemia 26.2% | MALME-3M melanoma 82.9% | MDA-MB-231 breast 94.3% | RXF 393 renal 96.6% | SF-268 CNS 88% | SF-295 CNS 60.6% | SF-539 CNS 87.8% | UACC-257 melanoma 78.3% | M14 melanoma 76.6%

O=C(Cn1ccnc1)Nc1ccc(-c2nc3ccccc3s2)cc1
inactive: NCI-H23 lung 57.4% | NCI-H226 lung 66.6% | NCI-H322M lung 98.3% | HOP-62 NSCLC 83.8% | NCI-H460 lung 79.8% | HOP-92 NSCLC 75.8% | NCI-H522 lung 74.7% | A549/ATCC NSCLC 70.3% | 786-0 renal 78% | COLO 205 colon 80.8% | DU-145 prostate 81.1% | K-562 leukemia 39.6% | MALME-3M melanoma 81.8% | MDA-MB-231 breast 80.1% | RXF 393 renal 102% | SF-268 CNS 81.1% | SF-295 CNS 65.5% | SF-539 CNS 81.3% | UACC-257 melanoma 67.6% | M14 melanoma 94.4%

Cc1cc(Nc2cc(N3CCN(C)CC3)nc(Sc3ccc(NC(=O)C4CC4)cc3)n2)n[nH]1
active: COLO 205 colon -29.3% | K-562 leukemia 8.47% | RXF 393 renal -18.7% | SF-539 CNS 9.92%
inactive: NCI-H23 lung 38.2% | NCI-H226 lung 36.3% | NCI-H322M lung 58.8% | HOP-62 NSCLC 18.4% | NCI-H460 lung 14.1% | HOP-92 NSCLC 12.1% | NCI-H522 lung 24.1% | A549/ATCC NSCLC 20.6% | 786-0 renal 48.4% | DU-145 prostate 55.7% | MALME-3M melanoma 29.3% | MDA-MB-231 breast 37.1% | SF-268 CNS 48.6% | SF-295 CNS 32.7% | UACC-257 melanoma 18.1% | M14 melanoma 22.3%

From PubChem BioAssay (NCI)
